Reference: PubChem BioAssay (Tox21)
Inconclusive results are not listed. Where a call stands in place of a potency, no number is given. Calls of active or inactive are those of the source. Calls come from the whole dose curve; as a rule, active = well fitted inhibition curve with a large enough effect in the repeat runs; inconclusive = weak or mixed curves, or effect the other way; inactive = no such curve, though single readings can be large or run the other way.

Target: Nuclear receptor ROR-gamma (Homo sapiens) (UniProt P51449)
Assay: qHTS assay to identify small molecule antagonists of the retinoid-related orphan receptor gamma (ROR-gamma) signaling pathway (AID 1159521; note: top concentration of the series differs between compounds; nearly all actives have a fitted effect of over 50% in size)
Settings: Tet-on RORgamma CHO cells, RORE-luciferase, 16 h; series mostly up to 92.4 µM
Source text: U.S. Tox21 Program National Center for Advancing Translational Sciences [NCATS] NIH Chemical Genomics Center [NCGC] U.S. Environmental Protection Agency [EPA] National Institutes of Environmental Health Sciences [NIEHS] National Toxicology Program [NTP] U.S. Food and Drug Administration [FDA] Tox21 Assay Overview: Nuclear steroid hormone receptors are involved in many biological processes including inflammatory responses, cell proliferation, and apoptosis. Environmental factors or compounds disrupting these nuclear receptor pathways and gene expression may promote susceptibility to immunotoxicants and autoimmune diseases. One important group of these expression factors are the retinoid-related orphan receptors. To assess compounds that may interfere with the retinoid-related orphan receptor gamma (ROR-gamma) transcription factor, a cell-based luciferase assay was used. The CHO cell-based assay utilizes a TET-inducible ROR expression factor and ROR response element-LUC reporter gene. Reporter gene activity was induced using Doxycycline Hyclate and measured after 16 hr incubation. Tet-on ROR gamma CHO cells were used to screen against the Tox21 10K compound library for ROR gamma antagonists by quantification of decreased reporter gene activity in terms of decreased luminescence.
Tox21 Assay Protocol Summary: Tet-on ROR gamma CHO cells were dispensed at 1,000 cells in 4 uL of culture medium per well into white wall/solid bottom 1536-well plates using a Multidrop Combi (Thermo Scientific, Waltham, MA) dispenser. Following incubation at 37 C and 5% CO2 for 4 hr, 23 nL of compounds dissolved in DMSO, positive controls or DMSO only were transferred by a Pintool station (Kalypsys, San Diego, CA) and after 2 hr incubation at 37 C, one ul of 1 uM (final concentration) of Doxycycline Hyclate was added to all the wells by using a Flying Reagent Dispenser (FRD) (Aurora Discovery, San Diego, CA). After 16 hr incubation at 37 C and 5% CO2, 5 uL of ONE-Glo reagent (Promega Corporation, Madison, WI) was added to each assay plate using FRD. After 30 min incubation at room temperature, luminescence was quantified on a ViewLux plate reader (Perkin Elmer, Waltham, MA).

Compound | Potency
CCC(=O)/C=C/c1ccc(OC)cc1 | inactive
C=C(C)[C@@H]1CCC2=CC(=O)C[C@@H](C)[C@]2(C)C1 | inactive
CC(=O)OC(C)(C)C | inactive
CC1(C)SC(C)(C)SC(C)(C)S1 | inactive
NC(=O)CCCCC1CCSS1 (stereo not given) | inactive
C=CCOc1nc(OCC=C)nc(OCC=C)n1 | inactive
CC(=O)NC(Cc1ccccc1)C(=O)O (stereo not given) | inactive
O=C(O)C1CCC1 | inactive
CCN1CCCC(OC(=O)C(c2ccccc2)c2ccccc2)C1 (stereo not given) | inactive
O=C(CCOCCOCCOCCOCCC(=O)Nc1c(I)cc(I)c(C(=O)O)c1I)Nc1c(I)cc(I)c(C(=O)O)c1I | inactive
O=C(O)CCNC(=O)c1ccc(N=Nc2ccc(O)c(C(=O)O)c2)cc1 | inactive
CSc1nc(NC2CC2)nc(NC(C)(C)C)n1 | inactive
CCCC=O | inactive
NC(CS)C(=O)O (stereo not given) | inactive
C1C2OC2C2C1C1CC2C2OC12 (stereo not given) | inactive
CCC(=O)Nc1cccc(N)c1 | inactive
CCCCCCCCC=O | inactive
Cc1nc(-c2ccc(OCC(C)C)c(C#N)c2)sc1C(=O)O | inactive
NS(=O)(=O)c1cc2c(cc1Cl)NC(CSCc1ccccc1)=NS2(=O)=O | inactive
O=C(O)Cc1cc(I)c(Oc2cc(I)c(O)c(I)c2)c(I)c1 | inactive

Compound | Potency
Cc1c(C)n(CCN(C)C)c2ccc(C(=O)OCCN(C)C)cc12 | inactive
CC(O)CN(CCCN(C)C)CCCN(C)C (stereo not given) | inactive
O=C(O)c1cccc(C(=O)O)n1 | inactive
CC(CCO)CCCC(C)(C)O (stereo not given) | inactive
COCCOC(=O)CC#N | inactive
NS(=O)(=O)c1cc(C2(O)NC(=O)c3ccccc32)ccc1Cl (stereo not given) | inactive
OCC(CO)(CO)COCC(CO)(CO)CO | inactive
CC1(C)OC(=O)Nc2ccc(Br)cc21 | inactive
CN(C)CCOC(c1ccc(Cl)cc1)c1ccccn1 (stereo not given) | inactive
CCC(C)OC(=O)N1CCCCC1CCO (stereo not given) | inactive
CCCCCCCCCCC1CO1 (stereo not given) | inactive
C=CC(=O)N1CCOCC1 | inactive
OCC(O)[C@@H](O)[C@H](O)[C@H](O)CO[C@H]1O[C@H](CO)[C@@H](O)[C@H](O)[C@H]1O (stereo not given in full) | inactive
CCN1CCN(c2cc3c(cc2F)c(=O)c(C(=O)O)cn3C2CC2)CC1 | inactive
Nc1nc2c(ncn2CCC(CO)CO)c(=O)[nH]1 | inactive
CN(C)C(=O)Nc1ccccc1 | inactive
C=C(C)C1CC=C(C)C(O)C1 (stereo not given) | inactive
CCCCCCCCCCCCCCCCCC(=O)OCCCCCCCCCCCCCC(C)C | inactive
CCCCCCCCCCCl | inactive
NC(=O)c1ncn([C@@H]2O[C@H](CO)[C@@H](O)[C@H]2O)c1O | inactive
